The whole screen tested about 360,000 compounds, of which about 3,800 (1.1%) were called active. The sample holds actives, similar compounds and a random draw of the others, so the mix is not that of the screen. A number with no mark means an inactive call.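 How the source made its calls: active means compounds causing at least 50% loss of cell viability in the single-dose screen, relative to plate controls; inactive means the rest.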
experiment: viability loss with TRAIL in NB7+C8 cells, primary screen, TRAIL sensitizer project, cell-based, ATPlite luminescence (AID 624354); details: at 10 µM, hits give high values

Compound | inhibition (viability loss, TRAIL sensitization)
CC(C(=O)Nc1ccccc1-c1ccccc1)N1CCOCC1 (configuration not stated) | -42%
N#Cc1ccccc1NC(=O)c1ccc2c(c1)OCO2 | 0.697%
NC(c1csc(NC(=O)Nc2cccc(C(F)(F)F)c2)n1)C1CCCCC1 (configuration not stated) | 88.8% (active)
C=CCNC(=O)c1ccc2c3n(nc2c1)-c1ccc(C)cc1CO3 | 47.7%
COc1ccc(CNC(=O)COC(=O)c2sccc2C)cc1OC | -16.5%
COc1ccc(C(C(=O)NC2CCCCC2)N(C(=O)c2snc(C(N)=O)c2N)c2ccccc2OC)cc1 (configuration not stated) | 1.04%
CCCCOC(=O)CNc1nnc(SCC(=O)OCC)[nH]c1=O | 6.83%
OCCCNC(c1ccccc1)c1ccc(O)cc1 (configuration not stated) | 20.3%
CCCCN(CC)C(=O)CN(C)S(=O)(=O)c1cccc2nsnc12 | 4.95%
N#CCCn1ncc2ccccc21 | -30.7%
O=c1[nH]c(CCl)nc2cc(-c3ccc(Cl)cc3)sc12 | 94.8% (active)
CCCCC(=O)Nc1ccc2c(c1)C(=O)NC2=O | 8.86%
CC1(C(=O)NS(=O)(=O)c2ccccc2)CCN1C(=O)Cc1ccc(-c2ccccc2)cc1 (configuration not stated) | 4.55%
CC(C)(C)Oc1ccccc1Nc1nc(NCCO)nc(N2CCCC2)n1 | -17.8%
Cc1oc2c(c1C(=O)N1CCOCC1)C(=O)c1ccccc1C2=O | 88.8% (active)
C[C@@H]1CC2=C(C(=O)OC(C)(C)O2)[C@@H](C2CC2)O1 | -8.67%
Cc1nn(Cc2ccc(C(=O)N3N=C(C(F)F)CC3(O)C(F)F)cc2)c(C)c1[N+](=O)[O-] (configuration not stated) | 0.592%
CCc1nc2ccc(C(=O)Nc3cccc(OC)c3)cn2c1N(CCC(C)C)CCN(C)C | 15.5%
CCOc1ccc(-c2cc(C(=O)N/N=C/c3ccc(O)cc3)c3ccccc3n2)cc1 | 72.3% (active)
Cc1nc2ccc(N)nc2nc1C | 6.29%
O=C(/C=C/Nc1ccc(S(=O)(=O)Nc2cnc3ccccc3n2)cc1)c1cccnc1 | -7.32%
c1ccc(-n2ncc(-c3nn[nH]n3)n2)cc1 | 8.97%
O=C(CC1SC(=Nc2ccccc2F)N(CCN2CCOCC2)C1=O)Nc1ccc(F)cc1F (configuration not stated) | 72.8% (active)

Compound | inhibition (viability loss, TRAIL sensitization)
N#Cc1ccc(OCc2nnc(-c3ccc([N+](=O)[O-])cc3)o2)cc1 | -1.32%
CCc1c(C)c2ccc(OC3CCCCC3=O)cc2oc1=O (configuration not stated) | -0.131%
c1ccc2[nH]c(-c3nc4ccccc4[nH]3)nc2c1 | 69.4% (active)
COc1ccc(-c2cn3ccc(C)cc3n2)cc1 | 87.1% (active)
Cc1ccc(CN2CC(N3CCC(Cc4ccccc4)CC3)CS2(=O)=O)cc1 (configuration not stated) | -13.4%
CC(C)Nc1ccc(-n2nc3ccccc3[n+]2[O-])cc1 | 54.6% (active)
COc1ccc(-c2cc3ccc(OCc4nn[nH]n4)cc3oc2=O)cc1 | 56.7% (active)
Cc1ccc(-c2c3c(=O)n(C)c(=O)n(C)c3cn2-n2cnnc2)cc1 | -15.5%
Cc1oc2c(F)c(F)c(F)c(F)c2c1S(=O)(=O)Nc1cccc(C(F)(F)F)c1 | 29.6%
CC(C)(C)CC(=O)Nc1nc(C(N)Cc2ccc(C(F)(F)F)cc2)cs1 (configuration not stated) | -0.292%
O=C(Nc1nnc(-c2ccc(F)cc2)s1)c1c(F)cccc1Cl | 1.33%
CCOc1ccc(N(CC(=O)NC2CCCCCC2)S(=O)(=O)c2c(C)[nH]c(=O)[nH]c2=O)cc1 | 11.6%
Cc1cccc(CC2(O)C(=O)Nc3ccccc32)n1 (configuration not stated) | -8.54%
CCN(C(=O)COc1ccc(C(=O)c2ccccc2)cc1)c1ccccc1 | 5.81%
COc1ccc(-c2cc3nc(NCCOc4ccccc4)ccn3n2)cc1 | 2.79%
Cc1ccc(NC(=O)N2CCC(C(=O)NCc3ccc(F)cc3)CC2)cc1 | 1.96%
COc1ccc([N+](=O)[O-])cc1NC(=O)C(C)OC(=O)C1c2ccccc2Oc2ccccc21 (configuration not stated) | 5.23%
O=c1c(-c2ccccc2Cl)c[nH]n1-c1ccccc1 | 1.07%
CC[C@H](C)[C@@H](C(=O)N1CCNCC1)n1cc([C@@H](N)Cc2ccc(O)cc2)nn1 | -6.33%
COCCCNC(=O)c1cccc2c(-c3ccc(O)c(OC)c3)coc12 | 14.2%
CCOC(=O)c1c(NC(=O)CCl)sc(C(=O)N(CC)CC)c1C | 92.5% (active)
O=C(NNC(=O)c1cc(S(=O)(=O)N2CCCCC2)ccc1Cl)c1ccccc1O | 14%
COc1cc(/C=C2\Oc3ccc(C#Cc4ccc(O)cc4)cc3C2=O)cc(OC)c1 | 64.7% (active)

Compound | inhibition (viability loss, TRAIL sensitization)
COc1ccc(-c2noc(CNC(=O)C(C)Oc3ccccc3)n2)cc1 (configuration not stated) | -4.7%
O=C(Cn1c2[n+](c3ccc(C(F)(F)F)cc31)CCCCC2)Nc1c(F)cccc1F | 3.77%
CCc1ccc(-c2cc3c(=O)n(CC(=O)NCCCN4CCN(Cc5ccccc5)CC4)nc(C)n3n2)cc1 | 57.1% (active)
CCCC(O)(CCC)C(=O)NN(C(=O)CCl)c1cccc(C)c1 | 5.97%
Cc1c(C2=CCN(S(=O)(=O)c3ccc(Cl)cc3)CC2)c2ccccc2n1C | 9.41%
Cc1ccc(-c2cn3cc([N+](=O)[O-])ccc3n2)cc1 | 56.8% (active)
CC1CCCCC1NC(=O)CCS(=O)(=O)c1ccc2c(c1)NC(=O)CO2 (configuration not stated) | -18.2%
CCn1cc(-c2cc(C(=O)O)on2)c(C)n1 | -6.48%
O=C(CN1CCN(S(=O)(=O)c2ccc(Cl)s2)CC1)NCc1ccc(Cl)cc1 | 15.3%
O=C1CSC(c2ccc(Cl)cc2)N1 (configuration not stated) | 0.721%
O=C1C[C@@H]2c3c(cccc3CN1Cc1ccccc1)C[C@@H](O)[C@H]2O | -11.3%
CC(=O)c1c(O)cc2n(c1=O)-c1ccc(Cl)cc1C2(C)C | 5.66%
Cc1cc(Cl)c2oc(C(=O)N3CCC(O)(c4ccccc4)CC3)c(C)c2c1 | 12.6%
Cc1nc2ccc(S(=O)(=O)NCC(=O)NCCN3CCCCC3C)cc2s1 (configuration not stated) | -1.47%
CCCCc1cc(=O)oc2cc(C)cc(OCc3nn[nH]n3)c12 | 10.2%
CC(=O)[C@@]12O[C@@H]1C[C@H]1[C@@H]3CC[C@H]4C[C@@H](O)CC[C@]4(C)[C@H]3CC[C@@]12C | 0.527%
CCOc1ccc2nc(N(CCCN(C)C)C(=O)c3ccc(C(=O)c4ccccc4)cc3)sc2c1 | 84.6% (active)
CCOC(=O)c1c(NC(=O)COC(=O)c2ccc(S(=O)(=O)C(F)F)cc2)sc(C(=O)N(C)C)c1C | -18.3%
CS(=O)(=O)c1cccc(-c2ccc3nncn3c2)c1 | 1.26%
COCCn1c(SCC(=O)c2[nH]c(C)c(C(C)=O)c2C)nc2ccccc2c1=O | -10%
Cc1cccc(N2Cc3ccccc3C2=NC(=O)c2ccc(Cl)nc2)c1 | 4.62%
CN1C(=O)c2ccccc2C(C(=O)NCCCN2CCCC2)C1c1c[nH]c2ccccc12 (configuration not stated) | 61.6% (active)
O=C(Nc1n[nH]c(C(F)(F)F)n1)c1cccs1 | -2.07%

Compound | inhibition (viability loss, TRAIL sensitization)
Cc1cccc(C(=O)OC(C)C(=O)NC2CCCc3ccccc32)c1O (configuration not stated) | 12.2%
Cc1nc(Cl)c2oc3ccccc3c2n1 | 69.6% (active)
NC(=O)COc1ccc(/C=N/NC(=O)C2CCCN2S(=O)(=O)c2ccc(Cl)cc2)cc1 (configuration not stated) | -8.47%
COc1ccc(C2=Nc3cc(C)ccc3OC2)cc1 | 58.6% (active)
O=C(Nc1ccccc1)c1ccc2c(c1)OCCCO2 | 78% (active)
COc1ccc(COC(=O)c2n[nH]c3ccccc23)cc1F | -10.3%
COc1ccc(NC(=O)c2ccc(C#CC(C)(C)O)cc2)cc1 | 0.194%
O=C(NCCCN1CCCCC1)C1CC(=O)N(CCc2ccccc2)C1 (configuration not stated) | 1%
COc1ccc(S(=O)(=O)N2CCCC(C(=O)NCCCn3ccnc3)C2)cc1OC (configuration not stated) | -12.7%
COc1ccc(/C=N/NC(=O)C(C)N(c2ccc(OC)cc2)S(C)(=O)=O)cc1 (configuration not stated) | -5.4%
CCOc1ccc2cc(C#N)c(SCC(=O)OC)nc2c1 | 51.7% (active)
CCOc1cc(/C=N/NC(=O)c2c(C)nc3ccc(Cl)cn23)ccc1O | -7.66%
O=C(CNC(=O)C(c1ccccc1)c1ccccc1)N/N=C\c1ccc2c(c1)OCO2 | 9.36%
Cc1ccc(NC(=O)CCCNC(=O)c2ccc(Cl)cc2)cc1S(=O)(=O)N1CCOCC1 | 3.06%
Cc1cc(C)cc(OCC(=O)Nc2ccc(N3CCOCC3)cc2N2CCOCC2)c1 | 6.27%
COc1cccc(NC(=O)CN(C)C(C)C(=O)Nc2ccc(C#N)cc2)c1 (configuration not stated) | -8.39%
COc1ccc(/C=C/c2noc(-c3ccccc3OC(C)=O)n2)cc1 | 12.1%
CCOc1cc(N2CCOCC2)c(OCC)cc1NC(=O)C1=NN(c2cccc(C)c2)C(=O)CC1 | 3.1%
CC(=O)c1cccc(-c2cnc3c(NC=O)cc(-c4ccc(N(C)C)cc4)cn23)c1 | 17.5%
Cc1ccc2sc(NNC(=O)c3ccc4c(c3)OCCO4)nc2c1C | -37.1%
Cc1ccc(S(=O)(=O)NCc2cn3ccsc3n2)c(C)c1 | -5.68%
Cc1ccc(-c2nc3ccc(Br)cn3c2Cc2ccccc2C(F)(F)F)cc1 | 12.7%
Cc1cc(C)n(C(=O)CCNC(=O)c2ccccc2Cl)n1 | 4.1%

— PubChem BioAssay AID624354 (Sanford-Burnham Center for Chemical Genomics, 2012)
